Source: PubChem (National Center for Advancing Translational Sciences (NCATS))
LASV entry inh: Lassa virus entry inhibition; AID 540256; Potency, µM (highest dose often 37.9 µM), inactives show at the highest dose activity change, negative = inhibition, hits mostly inhibitors; Lassa virus pseudotype entry inhibition, cell reporter; hit rate 1.2% among 300,000; calls by dose curve; tested in HEK293 cells; further: potency means the concentration at half of the fitted maximal effect; nearly all actives have a fitted effect of over 50% in size
FMDV antiviral: antivirals against foot and mouth disease virus; FMDV antiviral cell-based qHTS; Potency, µM (highest dose often 57.9 µM), for inactives: top-dose activity change, negative = inhibition, usual class: inhibitors; hit rate 1.2% among 410,000; AID 1159524; calls by dose curve; tested in HEK293T cells; further: read-out not given here; potency means the concentration at half of the fitted maximal effect; nearly all actives have a fitted effect of over 45% in size
HCMV inh: inhibitors of human cytomegalovirus. HFF cells, HCMV-luciferase reporter, 72 h; stronger effect = lower value. activity change, negative = inhibition, % at 57.5 µM. hit rate 4.5% among 410,000. AID 1259415; in the data active means activity change below about -60%; inconclusive means no clear call, values can overlap the other calls; inactive means above about -39%
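Human foreskin fibroblasts infected with luciferase-reporter HCMV at MOI 1 PFU/cell, compounds at two doses. Luciferase measured 72 h post infection; normalized to buffer-only basal and Salinomycin (10uM) controls.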
HCV inh: blocks hepatitis C virus; Huh7.5.1 HCVcc-Cre infection, luciferase reporter, 44 h; Potency, µM (top dose mostly 41.8 µM), inactives show top-dose activity change, negative = inhibition, most hits filed as inhibitors; hit rate 3.4% among 340,000; AID 651820; active means well fitted inhibition curve with a large enough effect; inconclusive means small, poorly fitted or top-dose-only effect, or another doubt; inactive means no such curve, though single readings can be large or run the other way; further: potency means the concentration at half of the fitted maximal effect
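Luciferase read-out (15 sec integration) after a 15 min room-temperature substrate step quantifies HCVcc-Cre infection. Cells, 1,000 per well, had compound added 4 h post-plating, then virus at ~0.5 moi, and were cultured 44 h.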
MARV entry inh: Marburg virus entry inhibition; hit rate 1.8% among 300,000; AID 540276; Potency, µM (top dose mostly 37.8 µM), without a hit: at the highest dose activity change, negative = inhibition, hits mostly inhibitors; Marburg virus pseudotyped entry inhibition, cell reporter; calls by dose curve; tested in HEK293 cells; further: potency means the concentration at half of the fitted maximal effect
Numbers without * were called inactive; ? = inconclusive; . = not tested or not shown; [ ] = remark or other dose. A selection: hits, their analogues and other compounds. The true share with any hit is near 7.9%. On the % scale 0 is the no-effect control and ±100 the full control effect.

SMILES	LASV entry inh	FMDV antiviral	HCMV inh	HCV inh	MARV entry inh
C=CC[C@@H](CC(=O)N[C@H](CO)Cc1ccccc1)C(=O)N[C@@H](C)COC(=O)[C@@H](CC=C)CC(=O)OC(C)(C)C	.	-30%	-60*	-19%	.
CCOC(=O)c1c(C)[nH]c(CCC(=O)NCCCN2CCN(c3cc(Cl)ccc3C)CC2)c1C	?	?	-97*	.	.
CC(C)(C)c1ccc(C(=O)NCC(c2ccco2)S(=O)(=O)c2ccccc2)cc1 (stereo not drawn)	-30%[46.1 µM]	-25%	-18	.	.
CCOC(=O)[C@]12CCC=C1N(Cc1ccco1)C(=O)[C@H](CC(=O)NCc1ccccc1)C2	.	3%	16	.	.
CCCCCC(=O)N1C[C@@H](O)[C@H](n2cc(-c3ccc(F)cc3)nn2)C[C@H]1c1ccccc1	-7%[46.1 µM]	.	.	.	.
CN(C)CCCNc1c2c(nc3ccccc13)CCC2	.	-9%	-95*	?	.
COC(=O)c1ccc(-c2nc3cc(Cl)c(N)cc3s2)cc1	?	10µM*	76	0%	0.5µM*
COc1cc(NC(=O)c2cc(OC)c(OC)c(OC)c2)c2ncccc2c1	?	-9%	4	10µM*	?
COc1ccc2c(c1)CO[C@H]([C@H](O)CO)[C@H]2C=CC#Cc1ccc(C(C)(C)C)cc1	.	.	.	.	-9%[14.2 µM]
COc1ccc2c(CC(=O)Nc3ncc(C)s3)coc2c1	0%[46.1 µM]	14%	-77*	?	?
COc1ccc(Cl)cc1NC(=O)CSc1nc2c(oc3ccccc32)c(=O)n1Cc1ccco1	.	2%	15	.	-3%[46.1 µM]
CCc1cccc(NC(=O)Cn2nc3c4cc(F)ccc4n(Cc4cccc(C)c4)cc-3c2=O)c1	-3%[46.1 µM]	-24%	17	.	.
COC(=O)Cc1ccc2sc(-c3ccccc3)nc2c1	?	-70%	31	?	8.2µM*
CC(=O)Oc1ccc(C(=O)Nc2ccc(S(=O)(=O)N3CCOCC3)cc2)cc1	?	-14%	28	-10%	?
Cc1c(C(=O)N2CCOCC2)sc2ncnc(N3CCc4ccccc4C3)c12	-27%	-19%	13	8%	-5%
Cc1ccc(OCC(=O)Nc2cccnc2Cl)cc1C	6%	57%	-61*	-10%	27%[46.1 µM]
CCc1cccc(OCC(=O)Nc2ccc(C)c(S(=O)(=O)N3CCCCCC3)c2)c1	?	?	-15	8.9µM*	?
Cc1ccc(C)c(-n2c3nc(=O)n(C)c(=O)c-3cc3ccccc32)c1	.	-18%	-20	-24%	.
Cc1ccc(-n2nnnc2-c2cnn(-c3ccc(F)cc3)c2C(F)(F)F)cc1	15µM*	?	-70*	?	?
Cc1nnc2ccc(N3CCC4(CC3)OCCO4)nn12	34%[14.3 µM]	4%	-62*	-11%	?
O=C(Nc1ccc2c(c1)OCO2)c1csc([C@H]2C[C@H](O)[C@@H](CO)O2)n1	.	-3%	-97*	.	.
COC(=O)c1c(C(=O)OC)c(-c2ccc(C)cc2)n2c1CCC2	-23%	-6%	-33	?	-7%
CCc1ccc(-c2nc(CSCC(=O)N3CCN(c4ncccn4)CC3)c(C)o2)cc1	.	22µM*	?	?	-7%
CCOc1ccc(N(CC(=O)NC(C)(C)C)C(=O)CCC(=O)Nc2nccs2)cc1	11%	6%	28	10%	-4%
CC(=O)N1CCCc2cc(S(=O)(=O)N3CCN(c4ccc(F)cc4)CC3)ccc21	-18%[46.1 µM]	?	-26	.	.
SMILES	LASV entry inh	FMDV antiviral	HCMV inh	HCV inh	MARV entry inh
COc1ccc(CN(C)C(=O)c2cccc(C(=O)N(C)Cc3ccc(OC)cc3)c2)cc1	.	-24%	-71*	11µM*	1%
Cc1c(C(=O)NNC(=S)Nc2ccc(S(N)(=O)=O)cc2)oc2ccccc12	.	-10%	-2	8%	.
CCOc1cc(S(=O)(=O)n2cc(-c3ccc(F)cc3)c(N)n2)cc(OCC)c1OCC	?	?	19	6.3µM*	?
O=C(Nc1nnc(SCc2ccc(F)cc2)s1)c1ccc2c(c1)C(=O)N(c1ccccc1Cl)C2=O	14%[46.1 µM]	-18%	-29	6%	15%[46.1 µM]
CCOC(=O)C1(Cc2ccc(Cl)cc2)CCN(CCCn2cccn2)CC1	?	?	-62*	3.2µM*	?
O=C(O)C1CCCCC1C(=O)Nc1ccc(S(=O)(=O)N2CCCC2)cc1 (stereo not drawn)	14%[46.1 µM]	-5%	62	-1%	0%[46.1 µM]
COc1cc(C(C)=O)ccc1OCC(=O)NCC(c1ccc(F)cc1)N1CCOCC1 (stereo not drawn)	0%[46.1 µM]	-6%	-12	2%	-16%[46.1 µM]
Cc1ccc2sc(NC(=O)CSc3nc(C)cc(C)c3C#N)nc2c1	?	55%	56	-18%	?
COc1ccc(CNc2ncnc3c2c(-c2ccccc2)cn3-c2ccccc2)cc1	-4%[46.1 µM]	?	-6	.	.
CC1(Cc2ccc(OC(F)(F)F)cc2)C(=O)Nc2ccc(S(=O)(=O)NC3CCCCC3)cc21 (stereo not drawn)	.	-1%	-99*	.	.
O=C(Nc1ccc(S(=O)(=O)N2CCN(Cc3ccccc3)CC2)cc1)c1cnccn1	?	?	-86*	6.3µM*	?
Cc1cc(C)c(NC(=O)CN2C(=O)CCn3nc(-c4cccn4C)cc32)c(C)c1	?	9%	3	.	.
O=C(Cn1nc(N2CCN(c3ccccc3)CC2)ccc1=O)NCc1ccccc1F	-7%[46.1 µM]	-14%	-14	.	.
Cc1cccc(N2CN=c3s/c(=C/c4ccncc4)c(=O)n3C2)c1	.	.	.	.	-1%
CC(=O)c1cccc(-c2ccnc3c2CC(C(=O)Nc2ccc(C(C)C)cc2)O3)c1 (stereo not drawn)	.	-14%	-82*	.	.
CCCCCNC(=O)C1(C)CCc2nc3ccccc3n21 (stereo not drawn)	.	.	52	.	.
O=C(COC(=O)/C=C/c1ccc([N+](=O)[O-])cc1)NCC1CCCCC1	5%	-8%	81	18%	27%
Cc1ccccc1NC(=O)c1ccc(Nc2c([N+](=O)[O-])cc([N+](=O)[O-])c3ccccc23)cc1	?	?	-92*	14µM*	?
COc1ccccc1N1CCN(Cc2cc(COC(C)C)c3cccnc3c2O)CC1	?	-16%	-85*	.	4µM*
CCOc1ccc(NC(=O)Cn2c(=O)cc(C)c3c(C)nn(-c4cccc(Cl)c4C)c32)cc1	0%[46.1 µM]	-10%	10	.	.
COc1ccc(C)cc1S(=O)(=O)Nc1ccc2c(c1)OCO2	2%	37%	-19	19%	?
S=C(NCC1CCCO1)NC1CCCCC1 (stereo not drawn)	.	10%	-1	16%	.
COc1ccc(NS(=O)(=O)c2cccc(NC(=O)c3ccc(S(=O)(=O)N4CCCCCC4)cc3)c2)cc1	8.2µM*	0%	.	?	3.5µM*
Oc1cccc(/C=N/n2c(C3CCCCC3)n[nH]c2=S)c1	?	9%	8	2.2µM*	16%
CCOC(=O)c1sc2nc(CC(=O)OC)nc(NCc3ccc(Cl)cc3)c2c1C	-5%	-29%	-107*	5.6µM*	-9%
COC(=O)c1ccc(CN2C(=O)[C@@]3(CC(C)=C[C@@H](COc4ccccc4)O3)c3ccccc32)cc1	.	.	.	.	21%[14.2 µM]
O=C(NCCc1c[nH]c2ccccc12)O[C@H]1CC[C@@]23CCCN2C(=O)CCC[C@H]3[C@H]1Cc1ccccc1	.	.	16	.	.
